Data on 40 molecules can be found in PubChem BioAssay AID990 (National Center for Advancing Translational Sciences (NCATS), 2007).

Calls of active or inactive are those of the source.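 How the source made its calls: active means compound that made reporter-free parental cells show up as glowing objects under laser imaging, so likely a fluorescent false positive; inactive means the rest.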

The nature of this assay: Parental Cell Counter Screen Assay for Epigenetic Modulators. The note with it: parental c127i cells, compound fluorescence imaging, 30 h. An excerpt:
NIH Molecular Libraries Screening Centers Network [MLSCN] NIH Chemical Genomics Center [NCGC] MLSCN Grant: 1 X01 MH079860-01 Assay Provider: Elisabeth D. Martinez, University of Texas SW Medical Center NCGC Assay Overview: This assay is a counter screen for the Locus Derepression (LDR) assay (PubChem AID 597). The LDR assay detects the derepression of a GFP reporter that is stably integrated in a region of the genome of murine c127i mammary cells that is presumably silenced. Compounds that cause derepression of the locus to express GFP are identified by enumerating GFP positive cells using a laser-scanning microplate cytometer. […] Compounds active in the parental c127i cells are likely fluorescent.
NCGC Assay Protocol Summary: Two hundred and fifty cells in 5 uL per well were dispensed into black, clear-bottom 1536-well plates. Twenty-three nL compound was transferred to the assay plate and cells were incubated 30 hours at 37 C. Medium was removed, cells were washed two times with PBS, and fluorescent cells were enumerated as objects between the sizes of 20 to 120 um width and depth using a laser-scanning microplate imager (Acumen Explorer Ex3, TTP Labtech).
On the technique in general: A counterscreen serves to expose hits that act by an unwanted route or on another target.
On to `CCN1CSC(=S)N(CC)C1`, for which the result was inactive.

With `O=C(CSc1cccc2cccnc12)N1CCCC1`, the result was inactive.

Regarding `CCNc1nc(NCC)nc(-n2nc(C)cc2C)n1`, the outcome was inactive. For `Cc1cc(NC(c2ccccn2)c2ccc3cccnc3c2O)no1` (stereo not given), the result was inactive. On the same count and under the same terms, for `O=C1OCCC1Sc1cccc2cccnc12` (stereo not given) the value was “inactive”. For `CC(C)C(=O)NC(c1cccs1)c1cc(Cl)c2cccnc2c1O` (stereo not given), the result was inactive. The same measure, in the same setting: next, `Oc1ccc(COCc2ccccc2)c2cccnc12`: “inactive”; `CN1CCN(Cc2cc(Cl)c3cccnc3c2O)CC1`: “inactive”. As to `c1cnn(-c2nc(N3CCOCC3)nc(N3CCOCC3)n2)c1`, the result was inactive.

Consider `CC(/C=C/C(=O)NO)=C\[C@@H](C)C(=O)c1ccc(N(C)C)cc1`, for which the result was inactive. On the same count and under the same terms, for `Oc1c(C(Nc2ccccc2C(F)(F)F)c2ccccn2)ccc2cccnc12` (stereo not given) the value was “inactive”. Consider `Oc1c(C(Nc2ccccn2)c2ccccn2)ccc2cccnc12` (stereo not given), for which the outcome was inactive. Same read-out and setting: next, `CC(C)C(=O)NC(c1ccco1)c1cc([N+](=O)[O-])c2cccnc2c1O` (stereo not given): “inactive”; `COc1cccc(C(=O)NC(c2ccco2)c2cc(Cl)c3cccnc3c2O)c1` (stereo not given): “inactive”. On to `CN(C)C(=O)CSc1cccc2cccnc12`, for which the outcome was inactive. The same measure, in the same setting: for `COc1ccc(C)cc1N=Nc1ccc(O)c2ncccc12` the value was “inactive”. For `O=C(Oc1cccc2cccnc12)c1ccc(Br)o1`, the outcome was inactive. As to `COC(=O)c1cccc(NC(c2ccccn2)c2ccc3cccnc3c2O)c1` (stereo not given), the result was inactive. Consider `CCN(CC)c1ccc2cc(-c3nc4ccccc4[nH]3)c(=O)oc2c1`, for which the Potency was 410 nM [fluorescent] (active). Take `Cc1cc(C)n(-c2nc(NC(C)C)nc(NC(C)C)n2)n1`: the outcome was inactive.

For the molecule `c1ccc(Nc2nc(Nc3ccccc3)nc(-n3cccn3)n2)cc1`, the outcome was inactive.

Consider `Cc1cc(C)n(-c2nc(NC(C)C)nc(NC(C)(C)C)n2)n1`, for which the result was inactive. Regarding `CC(C)C(=O)NC(c1ccc(Cl)cc1Cl)c1ccc2cccnc2c1O` (stereo not given), the result was inactive. The same measure, in the same setting: for `COc1ccc(C)cc1NC(c1ccccn1)c1ccc2cccnc2c1O` (stereo not given) the value was “inactive”.

`O=C(Cc1ccccc1)NC(c1ccco1)c1ccc2cccnc2c1O` (stereo not given): the result was inactive. For the molecule `CN1C(=S)SC(c2ccccc2)N(C)C1c1ccccc1` (stereo not given), the outcome was inactive. `CCNc1nc(NCC)nc(-n2cc(C(=O)c3cc(Cl)ccc3O)cn2)n1`: the outcome was inactive. Still for that read-out and setting: for `O=Nc1ccc(O)c2ncccc12` the value was “inactive”. On to `CC(C)C(=O)NC(c1ccco1)c1cc(Cl)c2cccnc2c1O` (stereo not given), for which the outcome was inactive.

On to `O=C(CC(c1ccco1)S(=O)(=O)c1ccccc1)c1ccc(F)cc1` (stereo not given), for which the result was inactive.

With `COc1ccc(NC(c2ccccn2)c2ccc3cccnc3c2O)cc1` (stereo not given), the result was inactive. Regarding `CC(C)C(=O)NC(/C=C/c1ccccc1)c1cc([N+](=O)[O-])c2cccnc2c1O` (stereo not given), the outcome was inactive. Take `CCOCc1ccc(O)c2ncccc12`: the outcome was inactive. Still for that read-out and setting: next, `Oc1c(C(Nc2ccccn2)c2ccco2)cc(Cl)c2cccnc12` (stereo not given): “inactive”. Still for that read-out and setting: for `Cc1ccc(N=Nc2ccc(O)c3ncccc23)cc1C` the value was “inactive”; for `COc1ccc(C(=O)NC(c2ccco2)c2cc(Cl)c3cccnc3c2O)cc1` (stereo not given), “inactive”; for `CC(C)C(=O)NC(c1ccco1)c1ccc2cccnc2c1O` (stereo not given), “inactive”. `Cc1ccc2ccc(C(Nc3cccc(Cl)c3)c3ccccn3)c(O)c2n1` (stereo not given): the result was inactive. As for `CC(C)C(=O)NC(c1ccc(C(C)C)cc1)c1cc(Cl)c2cccnc2c1O` (stereo not given), the result was inactive. On the same count and under the same terms, next, `COc1ccc(C(NC(=O)C(C)C)c2ccc3cccnc3c2O)cc1` (stereo not given): “inactive”.
